From PMC7862700, “An all-to-all approach to the identification of sequence-specific readers for epigenetic DNA modifications on cytosine”

What was measured:
Assay in all cases: DAPPL (digital affinity profiling via proximity ligation, sequencing); 10 mM Tris-HCl pH 7.5, 50 mM NaCl, 1 mM DTT, 4% glycerol, room temperature, 30 min; GST-TFs on glutathione beads, 16-mer random dsDNA library, 0.1% formaldehyde crosslink after washing; high values mean tight binding
FLI1 = biological target: T1, FLI1 (Homo sapiens, UniProt Q01543 1-452); details: protein: recombinant; tags: N-terminal GST; dsDNA, one strand shown
T1 sequence: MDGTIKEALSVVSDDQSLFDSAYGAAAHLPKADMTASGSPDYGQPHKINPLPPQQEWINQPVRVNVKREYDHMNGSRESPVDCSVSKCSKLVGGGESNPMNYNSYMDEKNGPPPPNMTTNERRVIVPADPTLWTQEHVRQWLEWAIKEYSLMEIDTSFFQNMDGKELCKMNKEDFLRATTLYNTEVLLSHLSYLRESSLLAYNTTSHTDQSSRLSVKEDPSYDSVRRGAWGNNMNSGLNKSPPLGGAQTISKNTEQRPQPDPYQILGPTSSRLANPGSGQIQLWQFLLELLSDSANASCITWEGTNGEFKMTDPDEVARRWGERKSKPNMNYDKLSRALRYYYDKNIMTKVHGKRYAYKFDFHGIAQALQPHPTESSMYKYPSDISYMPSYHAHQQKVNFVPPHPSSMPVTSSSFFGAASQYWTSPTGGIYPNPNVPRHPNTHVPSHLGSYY
In short: (§1)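 GST fusions of human transcription factors were expressed in yeast and captured with glutathione beads. Once given DNA barcodes and pooled alongside a tag-only sample, they were incubated for 30 min at room temperature with 200 nmole of a random double-stranded 16-mer DNA library in Tris/NaCl/DTT/glycerol buffer, then washed, crosslinked (0.1% formaldehyde), proximity-ligated, PCR-amplified and sequenced on an Illumina NextSeq500. The binding signal of each hexamer is its read frequency for a factor divided by its frequency for the tag-only sample.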

ELK1 = biological target: T2, ELK1 (Homo sapiens, UniProt P19419 1-428); details: protein: recombinant; tags: N-terminal GST; dsDNA, one strand shown
T2 sequence: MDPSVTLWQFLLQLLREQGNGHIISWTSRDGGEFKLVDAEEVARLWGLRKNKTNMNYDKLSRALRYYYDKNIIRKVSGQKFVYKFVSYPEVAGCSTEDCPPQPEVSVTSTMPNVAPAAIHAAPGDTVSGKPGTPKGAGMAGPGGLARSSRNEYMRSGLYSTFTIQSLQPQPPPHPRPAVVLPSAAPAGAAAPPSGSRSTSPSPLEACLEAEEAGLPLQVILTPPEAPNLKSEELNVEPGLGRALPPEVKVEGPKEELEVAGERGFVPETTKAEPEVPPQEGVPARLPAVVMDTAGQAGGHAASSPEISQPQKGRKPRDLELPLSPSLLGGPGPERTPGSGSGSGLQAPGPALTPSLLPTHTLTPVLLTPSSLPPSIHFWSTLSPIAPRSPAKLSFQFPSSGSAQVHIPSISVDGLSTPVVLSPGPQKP
In short: as §1

GABPA = biological target: T3, GABPA (Homo sapiens, UniProt Q06546 1-454); details: protein: recombinant; tags: N-terminal GST; dsDNA, one strand shown
T3 sequence: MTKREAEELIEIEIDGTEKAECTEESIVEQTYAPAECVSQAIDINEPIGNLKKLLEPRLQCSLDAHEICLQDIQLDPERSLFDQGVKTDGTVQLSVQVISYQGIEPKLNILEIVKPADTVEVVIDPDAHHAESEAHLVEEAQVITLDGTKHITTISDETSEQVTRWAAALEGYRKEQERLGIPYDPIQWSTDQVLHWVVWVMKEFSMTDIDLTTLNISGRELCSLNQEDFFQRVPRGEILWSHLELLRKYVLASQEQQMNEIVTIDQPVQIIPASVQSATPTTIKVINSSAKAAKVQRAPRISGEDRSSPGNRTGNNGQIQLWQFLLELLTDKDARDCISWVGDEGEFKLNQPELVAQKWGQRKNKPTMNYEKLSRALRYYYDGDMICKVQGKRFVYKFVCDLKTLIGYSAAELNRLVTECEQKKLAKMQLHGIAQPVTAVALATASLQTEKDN
In short: as §1

ERG = biological target: T4, ERG (Homo sapiens, UniProt P11308 1-479); details: protein: recombinant; tags: N-terminal GST; dsDNA, one strand shown
T4 sequence: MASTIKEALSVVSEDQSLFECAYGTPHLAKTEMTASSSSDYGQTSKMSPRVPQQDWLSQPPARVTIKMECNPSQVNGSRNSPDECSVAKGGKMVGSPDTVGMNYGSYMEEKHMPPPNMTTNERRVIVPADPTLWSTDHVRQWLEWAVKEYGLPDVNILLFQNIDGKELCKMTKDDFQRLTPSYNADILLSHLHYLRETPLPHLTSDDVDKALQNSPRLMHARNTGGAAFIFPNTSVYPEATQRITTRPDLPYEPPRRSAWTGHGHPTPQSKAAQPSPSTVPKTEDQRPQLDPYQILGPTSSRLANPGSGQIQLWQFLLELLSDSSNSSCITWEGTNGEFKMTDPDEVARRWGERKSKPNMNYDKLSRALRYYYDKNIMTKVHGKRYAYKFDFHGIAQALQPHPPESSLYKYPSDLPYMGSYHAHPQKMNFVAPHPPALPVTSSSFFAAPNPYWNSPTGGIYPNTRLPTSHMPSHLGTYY
In short: as §1

ELF1 = ELF1 (Homo sapiens, UniProt P32519 1-619); details: protein: recombinant; tags: N-terminal GST; dsDNA, one strand shown
Sequence of ELF1 (P32519 whole entry): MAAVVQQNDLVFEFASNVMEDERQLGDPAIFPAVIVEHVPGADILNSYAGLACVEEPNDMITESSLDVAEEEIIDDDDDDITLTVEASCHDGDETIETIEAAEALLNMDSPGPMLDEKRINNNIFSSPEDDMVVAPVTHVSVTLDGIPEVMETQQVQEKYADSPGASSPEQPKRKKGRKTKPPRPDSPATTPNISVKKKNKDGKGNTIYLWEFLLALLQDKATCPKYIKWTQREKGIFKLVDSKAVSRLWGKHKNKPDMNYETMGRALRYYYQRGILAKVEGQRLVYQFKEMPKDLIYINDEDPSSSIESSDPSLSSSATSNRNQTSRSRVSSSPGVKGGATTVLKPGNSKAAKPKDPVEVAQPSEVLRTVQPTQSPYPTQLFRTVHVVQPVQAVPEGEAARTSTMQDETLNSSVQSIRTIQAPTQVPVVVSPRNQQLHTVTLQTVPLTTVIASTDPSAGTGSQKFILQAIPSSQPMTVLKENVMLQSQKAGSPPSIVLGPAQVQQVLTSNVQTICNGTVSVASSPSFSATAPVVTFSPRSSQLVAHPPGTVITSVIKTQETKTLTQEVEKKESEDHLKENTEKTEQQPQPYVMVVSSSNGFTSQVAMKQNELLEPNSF
In short: as §1

EHF = biological target: T5, EHF (Homo sapiens, UniProt Q9NZC4 1-300); details: protein: recombinant; tags: N-terminal GST; dsDNA, one strand shown
T5 sequence: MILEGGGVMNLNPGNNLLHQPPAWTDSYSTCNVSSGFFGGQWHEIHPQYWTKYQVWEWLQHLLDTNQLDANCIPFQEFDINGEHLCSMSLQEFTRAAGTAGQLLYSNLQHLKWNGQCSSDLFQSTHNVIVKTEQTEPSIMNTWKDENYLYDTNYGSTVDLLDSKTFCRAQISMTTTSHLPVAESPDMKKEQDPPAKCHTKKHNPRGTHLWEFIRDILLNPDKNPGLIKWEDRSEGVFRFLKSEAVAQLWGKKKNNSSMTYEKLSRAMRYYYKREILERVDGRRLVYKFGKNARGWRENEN
In short: as §1

SPI1 = SPI1 (Homo sapiens, UniProt P17947 1-270); details: protein: recombinant; tags: N-terminal GST; dsDNA, one strand shown
In short: as §1

SPIB = SPIB (Homo sapiens, UniProt Q01892 1-262); details: protein: recombinant; tags: N-terminal GST; dsDNA, one strand shown
Sequence of SPIB (Q01892 whole entry): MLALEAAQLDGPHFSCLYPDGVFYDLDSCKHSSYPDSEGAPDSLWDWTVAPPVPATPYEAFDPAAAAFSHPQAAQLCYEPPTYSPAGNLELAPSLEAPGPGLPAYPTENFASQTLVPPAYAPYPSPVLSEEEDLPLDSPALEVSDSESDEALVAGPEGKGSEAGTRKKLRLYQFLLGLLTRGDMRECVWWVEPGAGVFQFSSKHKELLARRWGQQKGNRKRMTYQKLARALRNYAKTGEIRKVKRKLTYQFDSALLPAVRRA
In short: as §1

ELK3 = biological target: T6, ELK3 (Homo sapiens, UniProt P41970 1-407); details: protein: recombinant; tags: N-terminal GST; dsDNA, one strand shown
T6 sequence: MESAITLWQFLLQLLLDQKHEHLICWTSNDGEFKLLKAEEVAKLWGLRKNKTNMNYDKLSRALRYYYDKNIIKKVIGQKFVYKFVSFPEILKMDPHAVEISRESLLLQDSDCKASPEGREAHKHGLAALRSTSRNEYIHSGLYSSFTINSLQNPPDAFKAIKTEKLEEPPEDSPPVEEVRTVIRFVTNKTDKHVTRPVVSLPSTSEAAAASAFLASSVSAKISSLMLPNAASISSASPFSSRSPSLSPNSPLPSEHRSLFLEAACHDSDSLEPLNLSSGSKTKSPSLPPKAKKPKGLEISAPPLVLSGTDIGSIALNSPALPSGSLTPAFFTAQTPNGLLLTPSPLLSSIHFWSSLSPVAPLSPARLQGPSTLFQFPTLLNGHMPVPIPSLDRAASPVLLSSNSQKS
In short: as §1

FEV = biological target: T7, FEV (Homo sapiens, UniProt Q99581 1-238); details: protein: recombinant; tags: N-terminal GST; dsDNA, one strand shown
T7 sequence: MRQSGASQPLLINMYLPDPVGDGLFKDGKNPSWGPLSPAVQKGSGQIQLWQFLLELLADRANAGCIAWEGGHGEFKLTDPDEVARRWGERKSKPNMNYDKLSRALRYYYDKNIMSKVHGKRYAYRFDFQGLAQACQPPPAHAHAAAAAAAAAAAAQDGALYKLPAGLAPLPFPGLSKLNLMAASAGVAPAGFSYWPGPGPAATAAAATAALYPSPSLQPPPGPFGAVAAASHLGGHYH
In short: as §1

ETV5 = ETV5 (Homo sapiens, UniProt P41161 1-510); details: protein: recombinant; tags: N-terminal GST; dsDNA, one strand shown
Sequence of ETV5 (P41161 whole entry): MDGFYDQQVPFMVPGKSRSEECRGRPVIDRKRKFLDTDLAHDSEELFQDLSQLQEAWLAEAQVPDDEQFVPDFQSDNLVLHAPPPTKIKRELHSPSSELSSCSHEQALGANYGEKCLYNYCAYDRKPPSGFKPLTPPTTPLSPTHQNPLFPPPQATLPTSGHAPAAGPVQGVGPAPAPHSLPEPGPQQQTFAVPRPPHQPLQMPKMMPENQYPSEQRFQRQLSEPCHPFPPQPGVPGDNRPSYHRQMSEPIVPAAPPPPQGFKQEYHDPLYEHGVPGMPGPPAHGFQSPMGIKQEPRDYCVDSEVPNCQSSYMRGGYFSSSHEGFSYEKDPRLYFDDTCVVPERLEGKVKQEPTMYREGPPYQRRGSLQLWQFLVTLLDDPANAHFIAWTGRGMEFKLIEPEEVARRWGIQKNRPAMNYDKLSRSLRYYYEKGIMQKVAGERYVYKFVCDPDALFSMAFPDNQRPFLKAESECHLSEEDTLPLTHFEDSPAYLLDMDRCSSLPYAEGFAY
In short: as §1

HSF1 = HSF1 (Homo sapiens, UniProt Q00613 1-529); details: protein: recombinant; tags: N-terminal GST; chain copies: 3; dsDNA, one strand shown
Sequence of HSF1 (Q00613 whole entry): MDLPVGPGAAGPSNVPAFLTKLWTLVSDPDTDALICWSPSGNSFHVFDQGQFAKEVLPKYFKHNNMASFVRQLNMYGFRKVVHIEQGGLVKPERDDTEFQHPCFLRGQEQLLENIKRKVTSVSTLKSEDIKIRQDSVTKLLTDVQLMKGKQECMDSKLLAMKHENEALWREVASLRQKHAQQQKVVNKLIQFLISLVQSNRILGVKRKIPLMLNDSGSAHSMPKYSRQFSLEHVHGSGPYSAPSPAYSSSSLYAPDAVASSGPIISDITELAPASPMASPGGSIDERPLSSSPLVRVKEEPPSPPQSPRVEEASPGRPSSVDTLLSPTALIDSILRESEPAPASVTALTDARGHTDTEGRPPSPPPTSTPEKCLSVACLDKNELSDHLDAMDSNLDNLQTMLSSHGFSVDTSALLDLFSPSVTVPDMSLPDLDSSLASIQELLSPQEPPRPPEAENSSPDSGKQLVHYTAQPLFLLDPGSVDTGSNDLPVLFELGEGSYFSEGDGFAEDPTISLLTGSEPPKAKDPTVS
In short: as §1

SPIC = biological target: T8, SPIC (Homo sapiens, UniProt Q8N5J4 1-248); details: protein: recombinant; tags: N-terminal GST; dsDNA, one strand shown
T8 sequence: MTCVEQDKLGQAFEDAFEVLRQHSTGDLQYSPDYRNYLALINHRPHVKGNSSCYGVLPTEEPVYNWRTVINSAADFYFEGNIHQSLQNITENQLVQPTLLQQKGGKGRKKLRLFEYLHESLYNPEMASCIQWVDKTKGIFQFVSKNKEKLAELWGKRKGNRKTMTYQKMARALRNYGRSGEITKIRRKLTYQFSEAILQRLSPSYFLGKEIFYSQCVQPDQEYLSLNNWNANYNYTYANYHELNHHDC
In short: as §1

ELF4 = ELF4 (Homo sapiens, UniProt Q99607 1-663); details: protein: recombinant; tags: N-terminal GST; dsDNA, one strand shown
Sequence of ELF4 (Q99607 whole entry): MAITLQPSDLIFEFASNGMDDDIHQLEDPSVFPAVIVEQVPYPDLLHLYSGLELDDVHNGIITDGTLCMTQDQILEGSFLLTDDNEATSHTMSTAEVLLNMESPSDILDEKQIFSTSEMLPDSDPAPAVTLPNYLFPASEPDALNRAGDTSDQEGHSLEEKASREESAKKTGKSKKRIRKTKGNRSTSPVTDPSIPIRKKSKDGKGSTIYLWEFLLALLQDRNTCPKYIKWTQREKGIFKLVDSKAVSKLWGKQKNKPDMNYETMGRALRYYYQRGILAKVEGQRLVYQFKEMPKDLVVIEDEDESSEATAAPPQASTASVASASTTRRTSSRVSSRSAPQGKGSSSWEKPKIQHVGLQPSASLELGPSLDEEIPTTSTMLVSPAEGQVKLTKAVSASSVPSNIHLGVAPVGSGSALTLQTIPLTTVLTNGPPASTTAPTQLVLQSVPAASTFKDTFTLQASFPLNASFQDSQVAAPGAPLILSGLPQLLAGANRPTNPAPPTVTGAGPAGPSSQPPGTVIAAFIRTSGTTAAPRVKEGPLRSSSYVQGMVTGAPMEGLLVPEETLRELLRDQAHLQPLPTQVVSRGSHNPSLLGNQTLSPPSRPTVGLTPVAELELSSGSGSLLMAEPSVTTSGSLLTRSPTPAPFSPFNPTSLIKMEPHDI
In short: as §1

ELK4 = biological target: T9, ELK4 (Homo sapiens, UniProt P28324-2 1-405); details: protein: recombinant; tags: N-terminal GST; dsDNA, one strand shown
T9 sequence: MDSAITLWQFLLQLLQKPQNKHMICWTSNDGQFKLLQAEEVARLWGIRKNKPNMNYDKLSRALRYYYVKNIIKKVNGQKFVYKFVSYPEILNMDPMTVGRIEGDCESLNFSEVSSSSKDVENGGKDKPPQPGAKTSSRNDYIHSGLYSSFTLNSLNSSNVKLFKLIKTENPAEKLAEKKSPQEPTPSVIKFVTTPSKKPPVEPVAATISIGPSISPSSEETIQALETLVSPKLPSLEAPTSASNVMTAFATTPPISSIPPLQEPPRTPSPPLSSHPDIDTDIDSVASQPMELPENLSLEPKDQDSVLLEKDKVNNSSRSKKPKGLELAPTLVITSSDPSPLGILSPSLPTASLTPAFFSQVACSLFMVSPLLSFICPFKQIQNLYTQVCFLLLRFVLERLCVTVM
In short: as §1

ETV2 = biological target: T10, ETV2 (Homo sapiens, UniProt O00321 1-342); details: protein: recombinant; tags: N-terminal GST; dsDNA, one strand shown
T10 sequence: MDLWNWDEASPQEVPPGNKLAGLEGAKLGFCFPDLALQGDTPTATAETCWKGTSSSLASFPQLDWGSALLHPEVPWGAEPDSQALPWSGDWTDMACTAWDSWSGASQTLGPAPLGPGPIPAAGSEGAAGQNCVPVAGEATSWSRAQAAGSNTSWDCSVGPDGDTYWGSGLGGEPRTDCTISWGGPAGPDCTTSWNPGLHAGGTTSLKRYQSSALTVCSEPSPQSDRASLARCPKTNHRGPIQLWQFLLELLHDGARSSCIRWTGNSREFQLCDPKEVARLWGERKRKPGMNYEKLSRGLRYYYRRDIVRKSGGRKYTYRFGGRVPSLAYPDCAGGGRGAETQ
In short: as §1

ELF3 = biological target: T11, ELF3 (Homo sapiens, UniProt P78545 1-371); details: protein: recombinant; tags: N-terminal GST; dsDNA, one strand shown
T11 sequence: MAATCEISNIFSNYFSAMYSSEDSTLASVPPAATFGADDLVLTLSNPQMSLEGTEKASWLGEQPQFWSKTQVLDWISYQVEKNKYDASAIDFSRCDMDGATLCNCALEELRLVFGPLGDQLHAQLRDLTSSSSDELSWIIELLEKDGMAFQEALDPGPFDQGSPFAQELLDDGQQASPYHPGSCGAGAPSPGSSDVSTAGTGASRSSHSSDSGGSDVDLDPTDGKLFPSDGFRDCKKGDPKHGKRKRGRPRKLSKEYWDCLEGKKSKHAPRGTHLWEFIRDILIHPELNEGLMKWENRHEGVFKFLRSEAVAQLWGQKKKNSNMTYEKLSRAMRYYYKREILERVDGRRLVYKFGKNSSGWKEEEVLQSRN
In short: as §1

CRX = CRX (Homo sapiens, UniProt O43186 1-299); details: protein: recombinant; tags: N-terminal GST; dsDNA, one strand shown
Sequence of CRX (O43186 whole entry): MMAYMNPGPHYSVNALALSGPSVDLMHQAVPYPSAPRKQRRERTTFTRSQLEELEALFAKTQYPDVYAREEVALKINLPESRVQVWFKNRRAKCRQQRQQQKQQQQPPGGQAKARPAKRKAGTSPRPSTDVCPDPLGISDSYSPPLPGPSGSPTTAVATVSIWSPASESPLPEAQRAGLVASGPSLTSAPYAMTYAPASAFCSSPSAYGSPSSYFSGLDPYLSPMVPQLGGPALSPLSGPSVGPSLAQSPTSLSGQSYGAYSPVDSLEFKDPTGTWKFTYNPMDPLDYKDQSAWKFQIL
In short: as §1

ETV1 = ETV1 (Homo sapiens, UniProt P50549 1-477); details: protein: recombinant; tags: N-terminal GST; dsDNA, one strand shown
Sequence of ETV1 (P50549 whole entry): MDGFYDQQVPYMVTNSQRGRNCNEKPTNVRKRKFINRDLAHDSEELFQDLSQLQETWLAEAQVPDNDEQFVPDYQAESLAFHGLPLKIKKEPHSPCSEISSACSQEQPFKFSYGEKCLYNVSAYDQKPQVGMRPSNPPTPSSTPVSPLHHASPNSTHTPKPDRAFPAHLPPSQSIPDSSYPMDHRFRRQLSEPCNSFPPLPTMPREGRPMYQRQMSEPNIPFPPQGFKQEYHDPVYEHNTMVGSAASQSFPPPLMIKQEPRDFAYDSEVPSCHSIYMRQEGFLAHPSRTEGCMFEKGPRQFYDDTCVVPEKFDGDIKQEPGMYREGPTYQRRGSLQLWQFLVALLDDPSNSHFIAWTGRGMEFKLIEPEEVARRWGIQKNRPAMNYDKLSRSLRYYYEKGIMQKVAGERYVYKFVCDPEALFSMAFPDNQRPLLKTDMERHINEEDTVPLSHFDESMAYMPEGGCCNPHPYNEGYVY
In short: as §1

## GCTCGA
FLI1
  binding signal: 1.22 fold enrichment (6-mer frequency, TF over GST control)
ELK1
  binding signal: 1.12 fold enrichment (6-mer frequency, TF over GST control)
GABPA
  binding signal: 1.15 fold enrichment (6-mer frequency, TF over GST control)
ERG
  binding signal: 1.2 fold enrichment (6-mer frequency, TF over GST control)
ELF1
  binding signal: 1.21 fold enrichment (6-mer frequency, TF over GST control)
EHF
  binding signal: 1.19 fold enrichment (6-mer frequency, TF over GST control)
SPI1
  binding signal: 1.22 fold enrichment (6-mer frequency, TF over GST control)
SPIB
  binding signal: 1.24 fold enrichment (6-mer frequency, TF over GST control)
ELK3
  binding signal: 1.13 fold enrichment (6-mer frequency, TF over GST control)
FEV
  binding signal: 1.25 fold enrichment (6-mer frequency, TF over GST control)
ETV5
  binding signal: 1.22 fold enrichment (6-mer frequency, TF over GST control)
HSF1
  binding signal: 1.74 fold enrichment (6-mer frequency, TF over GST control)
SPIC
  binding signal: 1.31 fold enrichment (6-mer frequency, TF over GST control)
ELF4
  binding signal: 1.25 fold enrichment (6-mer frequency, TF over GST control)
ELK4
  binding signal: 1.29 fold enrichment (6-mer frequency, TF over GST control)
ETV2
  binding signal: 1.07 fold enrichment (6-mer frequency, TF over GST control)
ELF3
  binding signal: 1.24 fold enrichment (6-mer frequency, TF over GST control)
CRX
  binding signal: 1.17 fold enrichment (6-mer frequency, TF over GST control)
ETV1
  binding signal: 1.07 fold enrichment (6-mer frequency, TF over GST control)
